High-throughput results (PubChem BioAssay)
Sampled rows, rich in hits. Any-hit rate of the full collection: about 4.8%.
DAX1 inh-1 – DAX1 (NR0B1) inhibitors on StAR promoter, primary screen, cell-based, luminescence, SF-1 (NR5A1), full-length DAX-1 | HEK293T StAR-luciferase reporter, SF-1/DAX-1 repression relief | AID 652010, 2013 | inhibition, % at 6.8 µM | 370,000 compounds, 1.1% hits;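 active = inhibition above the mean over all tested compounds plus 3 SD, cut at about 3.6% in these data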;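 also: higher inhibition means more luminescence from relief of DAX-1 repression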
hcDAF12 agonist – H. contortus DAF-12 nuclear receptor activators, primary screen, cell-based, luminescence, HEK293, lit1-tk-luc reporter | HEK293 hcDAF-12 lit1-tk-luc reporter; 0% DMSO, 100% Δ7-dafachronic acid | activation, % at 6.8 µM | 370,000 compounds, 1.4% hits | AID 652067, 2013;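 active = activation above the mean of all tested compounds plus 3 SD, cut at about 5.5% in these data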
DAX1 inh-2 – DAX1 (NR0B1) inhibitors, primary screen, cell-based, HEK293, Gal4-DAX1, luciferase luminescence | HEK293 Gal4-DAX1 luciferase reporter | inhibition, % at 6.75 µM | 340,000 compounds, 0.99% hits | AID 504766, 2011;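 active = inhibition above the mean over all tested compounds plus 3 SD, cut at about 4.2% in these data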;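 also: inhibition shows as a rise in luminescence from relieved DAX1 repression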
Target sequence (P51843 207-470 limits assumed): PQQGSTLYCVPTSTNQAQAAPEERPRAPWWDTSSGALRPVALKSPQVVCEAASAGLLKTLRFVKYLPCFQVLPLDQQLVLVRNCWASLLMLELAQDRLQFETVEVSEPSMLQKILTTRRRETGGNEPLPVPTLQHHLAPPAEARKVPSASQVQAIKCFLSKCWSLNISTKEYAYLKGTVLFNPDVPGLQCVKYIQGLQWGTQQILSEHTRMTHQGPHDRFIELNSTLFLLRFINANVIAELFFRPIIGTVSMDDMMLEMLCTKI
hgDAF12 agonist – H. glycines DAF-12 receptor agonists, primary screen, cell-based, luminescence, HEK293, GAL4 fusion, UAS-luciferase | Nuclear hormone receptor DAF-12 (Heterodera glycines), GAL4 fusion | HEK293 GAL4-hgDAF12 UAS-luciferase reporter, agonist luminescence; normalized to butyrate control | activation, % at 6.8 µM | 370,000 compounds, 1.8% hits;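 active = activation above a cutoff set at the mean of all screened compounds plus 3 SD, cut at about 10% in these data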
ssDAF12 agonist – S. stercoralis DAF-12 nuclear receptor activators, primary screen, cell-based, luminescence, HEK293, GRIP1 co-expression, lit1-tk-luc; Nuclear hormone receptor DAF-12 (Strongyloides stercoralis); HEK293 ssDAF-12/GRIP1 lit1-tk-luc reporter; % of 3 µM dafachronic acid response; activation, % at 6.8 µM; 370,000 compounds, 1% hits; AID 652126, 2013;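 active = activation above the mean over all tested compounds plus 3 SD, cut at about 0.9% in these data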
SMARCA2 act – SMARCA2 (BRM) function activators, primary screen, cell-based, luminescence, high throughput; MG213 cells, MMTV-luciferase reporter, dexamethasone, overnight; activation, % at 9.1 µM; 370,000 compounds, 1% hits; AID 652017, 2013; in the data active = activation above about 7.8%
DAX1 inh confirm – DAX1 (NR0B1) inhibitors relieving SF-1 repression, confirmation, cell-based, luminescence, HEK293T, full-length DAX-1, SF-1 activated StAR promoter; shares compounds with DAX1 inh-1; HEK293T StAR-promoter luciferase reporter, SF-1/DAX-1 repression; inhibition, % at 6.8 µM; 2,400 compounds, 87% hits; AID 652134, 2013;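 active = inhibition above the average of every tested compound plus 3 SD, cut at about 3.8% in these data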
SF1 mutant ctr – StAR reporter signal changes without DAX1, counter-screen for DAX1 inhibitor project, cell-based, luminescence, AF-2 mutant SF-1, transactivation | HEK293 StAR-luciferase, SF-1 AF2 mutant | AID 652136, 2013 | shares compounds with DAX1 inh-1 | 2,400 compounds, 78% hits | inhibition, % at 6.8 µM;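 active = inhibition above the mean of all tested compounds plus 3 SD, cut at about 3% in these data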
SMARCA2 act conf – SMARCA2 (BRM) function activators, confirmation, cell-based, luminescence, triplicate; AID 652260, 2013; activation, % at 9.1 µM; MG213 cells, MMTV-luciferase with dexamethasone, overnight; MG213 cells expressing E1A, Rb sequestered; DMSO wells 0%, reference activator 100%; shares compounds with SMARCA2 act; 3,500 compounds, 30% hits;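 active = activation above its plate's cutoff, the mean activation of tested wells plus 3 SD, cut at about 7.9% in these data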
GAL4-VP16 Luc – GAL4-VP16 luciferase reporter activation, counter-screen for SMARCA2 (BRM) activator project, cell-based, pG5luc, luminescence, high throughput. HEK293 GAL4-VP16 pG5luc reporter; scaled: DMSO wells 0%, SAHA wells 100%. activation, % at 9.1 µM. AID 686939, 2013. shares compounds with SMARCA2 act. 3,500 compounds, 41% hits;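 active = activation above the solvent-only control well mean plus 3 SD, averaged across control plates, cut at about 5.2% in these data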
LXR ag – LXR agonists, Gal4 luciferase reporter, confirmation, counter-screen for hcDAF-12 agonist project, cell-based, luminescence, HEK293, H. contortus campaign; shares compounds with hcDAF12 agonist; HEK293 Gal4-LXR tk-luc reporter, 24 h; normalized: DMSO 0%, positive control 100%; activation, % at 6.8 µM; 3,400 tested, under 10 active;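 active = mean percent activation of the reporter above a cutoff set as the average over tested compounds plus their standard deviation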
Target sequence (P55055 whole entry, looked up, the tested form may be a part): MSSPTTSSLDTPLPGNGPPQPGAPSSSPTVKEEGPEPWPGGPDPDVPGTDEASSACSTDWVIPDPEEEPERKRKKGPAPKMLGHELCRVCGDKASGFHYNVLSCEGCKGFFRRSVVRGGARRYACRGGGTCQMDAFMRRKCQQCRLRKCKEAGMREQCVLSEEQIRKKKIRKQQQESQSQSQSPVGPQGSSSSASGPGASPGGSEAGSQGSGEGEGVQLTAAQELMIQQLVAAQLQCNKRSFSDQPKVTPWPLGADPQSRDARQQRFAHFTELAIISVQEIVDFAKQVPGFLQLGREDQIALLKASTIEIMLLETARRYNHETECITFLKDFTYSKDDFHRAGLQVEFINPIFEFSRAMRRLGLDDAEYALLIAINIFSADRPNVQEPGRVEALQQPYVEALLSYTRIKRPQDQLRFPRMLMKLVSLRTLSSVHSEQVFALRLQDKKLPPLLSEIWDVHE
hcDAF12 ag – H. contortus DAF-12 receptor agonists, confirmation, cell-based, luminescence, HEK293, lit1-tk-luc, triplicate; activation, % at 6.8 µM; HEK293 hcDAF-12 lit1-tk-luc reporter; % of Δ7-dafachronic acid response; AID 743032, 2013; 3,400 compounds, 61% hits; shares compounds with hcDAF12 agonist;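 active = mean activation across triplicate tests above the threshold derived from the earlier primary screen, cut at about 5.5% in these data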
hgDAF12 conf – H. glycines DAF-12 receptor agonists, confirmation, cell-based, luminescence, HEK293, GAL4-LBD fusion. shares compounds with hgDAF12 agonist. AID 743050, 2013. activation, % at 6.8 µM. HEK293 GAL4-hgDAF12 luciferase reporter, agonist mode; percent of butyrate response. 3,300 compounds, 80% hits;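 active = mean activation over triplicate wells above the hit cutoff derived from the earlier primary screen, cut at about 11% in these data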
LXR ag 2 – LXR agonists, Gal4 luciferase reporter, confirmation, counter-screen for hgDAF-12 agonist project, cell-based, luminescence, HEK293, H. glycines campaign | shares compounds with hgDAF12 agonist | 24 h | activation, % at 6.8 µM | 3,300 tested, under 10 active;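 active = mean activation of the triplicate above a set limit carried over from the primary screen, none filed active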
A number is an active result; n = inactive; x = no result given.

SMILES | DAX1 inh-1 | hcDAF12 agonist | DAX1 inh-2 | hgDAF12 agonist | ssDAF12 agonist | SMARCA2 act | DAX1 inh confirm | SF1 mutant ctr | LXR ag | hcDAF12 ag | hgDAF12 conf | LXR ag 2 | others
C=CCN1[C@H](C)COc2cc(N3CCSCC3)ccc2S1(=O)=O | n | n | x | n | n | n | x | x | x | x | x | x
Cc1cc(OCC(=O)NC(C)C)ccc1Cl | n | n | n | n | n | n | x | x | x | x | x | x
COC(=O)c1ccc(Cn2ccc3ccc(-c4ccc5ccn(C(=O)c6ccccc6)c5c4)cc32)cc1 | n | n | x | n | n | n | x | x | x | x | x | x
O=C(Nc1nnc([C@@H]2C[C@H](O)[C@@H](CO)O2)s1)Nc1ccccc1F | 7.3 | n | x | 15 | n | n | 7.2 | 3.4 | x | x | 11 | n
O=C(CNC(=O)c1cccs1)Nc1ccc2c(c1)OCCO2 | 12.3 | n | n | 17.3 | n | n | 8.0 | 4.0 | x | x | 16.3 | n
Cc1ccn2c(=O)nc(SCC(=O)c3ccc(Cl)cc3)nc2c1 | n | n | n | n | n | n | x | x | x | x | x | x
CC(=O)Nc1ccc(NC(=O)CSc2ncc(C(=O)Nc3ccccc3)c(=O)n2C)cc1 | n | n | n | n | n | n | x | x | x | x | x | x
Cn1c(=O)oc2cc(S(=O)(=O)N3CCN(C(=O)C4CCCO4)CC3)ccc21 (configuration not stated) | n | n | x | n | n | n | x | x | x | x | x | x
Cc1cc(NC(=O)CSc2n[nH]c(-c3ccccc3Br)n2)no1 | n | n | n | n | n | n | x | x | x | x | x | x
Cc1ccc2nc(-c3ccc(NC(=O)COC(=O)c4ccc(Br)o4)cc3)sc2c1 | 6.6 | 17.7 | 5.7 | 27.5 | 3.0 | 9.3 | 9.7 | 4.2 | n | 13.0 | 23.9 | n
Cc1ccsc1/C=N/NC(=O)Nc1ccccc1 | 5.8 | n | 5.2 | 17 | 1.1 | n | 11 | 6.9 | x | x | 17 | n
CCCC(=O)Nc1nc(-c2ccc3c(c2)OCCO3)cs1 | 5.6 | n | n | 14.1 | n | n | 6.5 | 4.8 | x | x | 10.9 | n
CC(=O)c1ccc(Nc2ccc(-c3ccccc3F)nn2)cc1 | 4.7 | n | n | 18.3 | n | n | 13.7 | 6.8 | x | x | 18.9 | n
Cc1cnc(NC(=O)CCc2ccccc2)s1 | n | n | n | n | n | n | x | x | x | x | x | x
CCOc1ccc(-c2nnc(SCC(=O)N3CCNC3=O)o2)cc1 | 6.2 | 6.2 | n | 13.9 | n | n | 11.9 | 5.3 | x | x | 15.0 | n
O=C(Nc1nnc([C@@H]2C[C@H](O)[C@@H](CO)O2)s1)c1cccc2ccccc12 | 5.0 | n | x | 25 | n | n | 8.7 | 5.6 | x | x | 13 | n
COc1ccccc1C(=O)NNC(=O)c1cccc(Cl)c1 | 5.6 | 13 | n | 17 | n | n | 14 | 7.9 | n | 7.5 | 16 | n
CCn1c(=O)c(C(=O)CN2CCOCC2)c(N)n(Cc2ccccc2)c1=O | n | n | n | n | n | n | x | x | x | x | x | x
Oc1ccc2[nH]cc(CCc3ccccc3)c2c1-c1ccccc1 | n | n | x | n | n | n | x | x | x | x | x | x
Cc1cc(C(=O)N2CCc3ccccc3C2)n[nH]1 | n | n | n | n | n | n | x | x | x | x | x | x
Cc1cc(C(=O)Cn2ncc(Cl)c(Cl)c2=O)c(C)n1CC(F)(F)F | n | n | n | n | n | n | x | x | x | x | x | x
Cc1[nH]n(C(N)=S)c(=O)c1N=Nc1ccc(S(=O)(=O)N2CCCC2)cc1 | n | n | n | n | n | n | x | x | x | x | x | x
Cc1nc2sc(-c3ccccc3)cc2c(=O)[nH]1 | 6.1 | 7.4 | n | 21 | n | n | 12 | 6.7 | n | 5.8 | 12 | n
O=C(CCS(=O)(=O)c1ccccc1)Nc1cccc(-c2nc3ccccc3s2)c1 | n | n | n | n | n | n | x | x | x | x | x | x
COc1ccc(N(CCCN2C(=O)c3cccc4cccc(c34)C2=O)C(=O)c2cccnc2)cc1 | n | n | n | n | n | n | x | x | x | x | x | x
